Reference: PubChem BioAssay (NCI)
Compounds without any hit were thinned out: in the full panel of roughly 83,000, 20% have a hit.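 The test compound was applied at a single concentration to cells in 96-well plates for 48 hours, and percent growth was recorded.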 The source made the active and inactive calls.

Each molecule was assayed on HS 578T breast (assay: NCI-60 one-dose screen, 48 h (100 = growth as untreated, 0 = no growth, -100 = all killed)). Details: 10 µM unless noted.
Protocol: Growth inhibition of the HS 578T human tumor cell line is measured as a screen for anti-cancer activity. Cells are grown in 96 well plates and exposed to the test compound for 48 hours. Compounds are tested at a single concentration, which is 10^-5 M for most compounds. The reported endpoint is percent growth (GI% or GIPRCNT), where numbers from 0 - 100% represent growth inhibition, and numbers from -100% - 0 represent cell death. For example, a value of 40 represents 60% growth inhibition. A value of 0 means no net growth occurred over the course of the experiment. A value of -40 indicates 40% of cells at the beginning of the experiment died by the end of the experiment. A value of -100 means all cells are dead at the end of the experiment.
NCI-60 Human Tumor Cell Lines Screen was performed using the standard one-dose NCI protocol, which is described in more detail at https://dtp.cancer.gov/discovery_development/nci-60/default.htm.
Compounds with GIPRCNT values below 10 were considered active. Activity score was based on GIPRCNT using the following formula: […]
Score is 0 for GIPRCNT values of 100 or above, 50 for GIPRCNT values of 0, and 100 for GIPRCNT values of -100.

SMILES	growth
CCOC(=O)c1cc(C(=O)c2cc(OC)cc(OC)c2)n2ncccc12	31.5% (inactive)
CCN=c1sc2c(n1NC(=O)c1cc3ccc1CCc1ccc(cc1)CC3)C(=O)c1ccccc1C2=O	-8.98% (active)
COC(=O)[C@@H](Cc1c[nH]c2ccccc12)NC(=O)[C@H](Cc1ccccc1)NCc1ccncc1	99.3% (inactive)
CN1CCN(Cc2ccc(NC(=O)c3cncc(C#Cc4c(N)ncc5ccccc45)c3)cc2C(F)(F)F)CC1	-31.5% (active)
CC(C)CCc1nc2ccc(NCc3ccc(OCCN4CCC(C)CC4)cc3)cc2[nH]1	84.3% (inactive)
O=C1/C(=C/c2ccc(Br)cc2)COc2ccc(O)cc21	96.2% (inactive)
COc1ccc(/C=N/NC(=O)Cn2nnc3ccccc32)cc1	77.6% (inactive)
CCOC(=O)c1ccc2c(c1)c1c(C)c3cnccc3c(C)c1n2C	-27.6% (active)
CC(=O)O[C@H]1C[C@@]2(C)[C@@H](C[C@@H](O)[C@H]3[C@@]4(C)CC[C@H](N5CCCC5)[C@@H](C)[C@@H]4CC[C@@]32C)/C1=C(\CCC=C(C)C)C(=O)O	95.3% (inactive)
c1ccc(-c2cn3nc(-c4c[nH]c5ccccc45)sc3n2)cc1	84.5% (inactive)
C=C(CNCCc1ccc(O)cc1)[C@@H]1CC[C@]2(CO)CC[C@]3(C)[C@H](CC[C@@H]4[C@@]5(C)CCC(N)C(C)(C)[C@@H]5CC[C@]43C)[C@@H]12 (stereo not given in full)	-66% (active)
O=C(/C=C/c1ccco1)c1ccc(Nc2ccnc3cc(Cl)ccc23)cc1	114% (inactive)
C=CCNc1ccc2c3c(cccc13)C(=O)N(CC=C)C2=O	91.6% (inactive)
CCOC(=O)/C(=C/c1ccc([N+](=O)[O-])cc1)C(=O)c1ccccc1	33.2% (inactive)
COc1cc2c(c(OC)c1OC)CCC(c1cccc(C(=O)Nc3ccc([N+](=O)[O-])cc3)c1)O2 (stereo not given)	77.1% (inactive)
O=C(Nc1ccc(Oc2cccc(F)c2)c(Cl)c1)c1cnccn1	27.8% (inactive)
CC(=O)O[C@H]1CC[C@@]2(C)C(=CC[C@@H]3[C@@H]2CC[C@]2(C)C(Cl)=C(c4nc5ccc(Cl)cn5c4NC(C)(C)C)C[C@@H]32)C1	85.6% (inactive)
Cc1cc(N2CCOCC2)nc(N(CCCNc2ccnc3cc(Cl)ccc23)Cc2ccc3c(c2)OCO3)n1	9.54% (active)
COc1ccc(/C=C\c2cc(OC)c(OC)c(OC)c2)cc1OCC(=O)Nc1nc2ccccc2s1	11.3% (inactive)
CN(C)c1ccc(/C=N/NC(=O)CSc2nc3sc4c(c3c(=O)n2-c2ccccc2)CCCCC4)cc1	23.9% (inactive)

SMILES	growth
C=C(C)[C@@H]1CC[C@]2(C(=O)NC(C)=O)CC[C@]3(C)[C@H](CC[C@@H]4[C@@]5(C)CCCNC(C)(C)[C@@H]5CC[C@]43C)[C@@H]12	52.3% (inactive)
CCCCCCCC/C=C\CCCCCCCCOc1ccc(CC(=O)NCC[N+]2(C)CCCC2)cc1	84.2% (inactive)
COc1cc(C(=O)n2nc(NCCCc3ccccc3)c3cc(N)ccc32)cc(OC)c1OC	111% (inactive)
O=C(/C=C/c1ccc(Cl)cc1)c1ccc(Nc2ccnc3cc(Cl)ccc23)cc1	102% (inactive)
Cc1ccc(Nc2oc(-c3ccccc3)nc2[P+](c2ccccc2)(c2ccccc2)c2ccccc2)cc1	-38.9% (active)
CCN(CC)CCCNC(=O)c1c2c(n3ccccc13)C(=O)c1ncccc1C2=O	37.5% (inactive)
CNC1=C([N+](=O)[O-])C(c2ccc(OC)cc2)C(C#N)=C(c2ccc[nH]2)O1 (stereo not given)	98.1% (inactive)
O=C(CN1C(=O)c2ccccc2S1(=O)=O)Nc1nc(-c2cc3ccccc3oc2=O)cs1	96.6% (inactive)
Cn1ccnc1C(=O)/C=C/c1ccc(CC(=O)Nc2cc(F)c(F)c(F)c2)cc1	13% (inactive)
COc1ccc(-c2csc(NC(=O)CSc3nc(C)cc(=O)[nH]3)n2)cc1	96.8% (inactive)
CNC(=O)c1cc(Oc2ccc3nc(NC(=O)Nc4ccc(F)cc4F)sc3c2)ccn1	44.5% (inactive)
CC(=O)Cc1nsc(NC(=O)c2cc(-c3cc(Cl)ccc3Cl)oc2C)n1	106% (inactive)
CCCn1cnc2c(c1=N)C(c1ccc(Cl)cc1)c1sc3c(F)cccc3c1O2 (stereo not given)	91.2% (inactive)
CC(=O)Oc1ccccc1C(=O)N(Cc1ccc2c(Cl)cc(Cl)c(O)c2n1)c1ccccc1	76.5% (inactive)
O=C(O)c1cc2ccccc2s1	99.3% (inactive)
CCOC(=O)c1c(N)sc2cc(O)ccc12	99.9% (inactive)
N#Cc1c(-c2ccc(Cl)cc2)nc(NN=Cc2cccc(Cl)c2)nc1N1CCOCC1	96.6% (inactive)
O=C(CSc1nc(-c2ccccc2)cn1-c1ccc(Cl)cc1)c1ccc([N+](=O)[O-])cc1	62.8% (inactive)
COc1c(O[C@@H]2OC(CO)[C@H](O)[C@H](O)C2O)cc2oc3cc(O)c(CC=C(C)C)c(O)c3c(=O)c2c1CC=C(C)C (stereo not given in full)	96.2% (inactive)
Cc1c(N2CCCCC2)[nH]c2ccccc12	96.2% (inactive)
